The text below walks through data of PubChem BioAssay (NCATS).

In one experiment the test system is CRL-7250. The experiment in a line: Cytotoxic Profiling of Annotated Libraries Using Quantitative High-Throughput Screening (AID 1296008). On max response: on the % scale 0 is the no-effect control and ±100 the full control effect. The conditions noted are these: Five cell lines viability, CellTiter-Glo ATP luminescence, 48-72 h; max response: hits give low values. The method in brief: (§1)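 Compounds were pin-transferred onto cells and incubated 48 or 72 hr at 37 degree Celsius, 95% humidity. CellTiter-Glo was added, plates sat 10 min at room temperature, then ATP-coupled luminescence was imaged as the viability read-out.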
On the technique in general: In ATP-based viability assays light output follows the ATP content of the culture.

Experiment [1] concerns HaCat. The experiment is described as above. Conditions: Five cell lines viability, CellTiter-Glo ATP luminescence, 48-72 h; max response: hits give low values. The method, boiled down:
as §1

In a further experiment the test system is KB-3-1. The description is as above. Conditions: Five cell lines viability, CellTiter-Glo ATP luminescence, 48-72 h; max response: hits give low values. The method in brief:
as §1

In another experiment the test system is MCC-13. The experiment in a line: qHTS assay to identify novel small-molecules to repurpose for Merkel cell carcinoma treatment (AID 1296009). The conditions noted are these: MCC and control cell lines, CellTiter-Glo viability, 72 h; series mostly up to 46 µM. The method in brief:
(§2)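 qHTS format: cells treated with library compounds in DMSO across 8 (NPC) or 11 (MIPE) concentrations. Readout after 72 hr at 37 degree celsius was CellTiter-Glo luminescence.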
Background: qHTS replaces the single test concentration by a dilution series.

A further experiment concerns MKL-1. The experiment is described as above. Conditions: MCC and control cell lines, CellTiter-Glo viability, 72 h; series mostly up to 46 µM. The method in brief: as §2
The next experiment deals with MKL-2. The description is as above. Conditions: MCC and control cell lines, CellTiter-Glo viability, 72 h; series mostly up to 46 µM. The method in brief:
as §2

The subject of a further experiment is UISO. The description is as above. The conditions noted are these: MCC and control cell lines, CellTiter-Glo viability, 72 h; series mostly up to 46 µM. The method in brief:
as §2

Another experiment concerns HEK293. In words: Cytotoxic Profiling of Annotated Libraries Using Quantitative High-Throughput Screening (AID 1296008). On max response: on the % scale 0 is the no-effect control and ±100 the full control effect. The conditions noted are these: Five cell lines viability, CellTiter-Glo ATP luminescence, 48-72 h; max response: hits give low values. The method, boiled down: as §1
Experiment [2] relates to NIH3T3. The experiment is described as above. Conditions: Five cell lines viability, CellTiter-Glo ATP luminescence, 48-72 h; max response: hits give low values. The method, boiled down:
as §1

Experiment [3] deals with HACAT. The experiment in a line: qHTS assay to identify novel small-molecules to repurpose for Merkel cell carcinoma treatment (AID 1296009). The conditions noted are these: MCC and control cell lines, CellTiter-Glo viability, 72 h; series mostly up to 44.8 µM. The method, boiled down: as §2
In the next experiment the test system is MCC-26. The experiment is described as above. The conditions noted are these: MCC and control cell lines, CellTiter-Glo viability, 72 h; series mostly up to 46 µM. The method in brief: as §2
The subject of the next experiment is PC49. In words: qHTS profiling for inhibitors of Plasmodium falciparum proliferation (AID 504749). Conditions: P. falciparum in erythrocytes, SYBR Green DNA, 72 h; series mostly up to 28.7 µM. The method in brief:
(§3)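 Parasite proliferation within erythrocytes, 72 h exposure. Endpoint: SYBR Green I fluorescence after overnight lysis at room temperature. Controls: 0.29 uM artemisinin, DMSO.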

For another experiment, the system named is TAB109. The experiment is described as above. Conditions: P. falciparum in erythrocytes, SYBR Green DNA, 72 h; series mostly up to 28.7 µM. The method, boiled down: as §3
Another experiment has as its system TAB165. The experiment is described as above. The conditions noted are these: P. falciparum in erythrocytes, SYBR Green DNA, 72 h; series mostly up to 28.7 µM. The method, boiled down:
as §3

In the next experiment the test system is W2. The description is as above. The conditions noted are these: P. falciparum in erythrocytes, SYBR Green DNA, 72 h; series mostly up to 28.7 µM. The method in brief:
as §3

Experiment [4] has as its system NIH3T3. The experiment in a line: qHTS assay to identify novel small-molecules to repurpose for Merkel cell carcinoma treatment (AID 1296009). The conditions noted are these: MCC and control cell lines, CellTiter-Glo viability, 72 h; at 44.8 µM (top of the series) unless noted. The method in brief: as §2

Where “and” joins values, the source holds several entries; their conditions need not be identical. Identical values can stand only once. Inconclusive results are not listed. Some compounds were tested as several samples or in several runs, with calls that do not always agree. A number with no mark means an inactive call. Calls of active or inactive are those of the source. The call rests on the fitted dose curve; in most records, active means well fitted inhibition curve with a large enough effect; inconclusive means small, poorly fitted or top-dose-only effect; inactive means flat fitted curve, though single readings scatter.
Further: nearly all actives have a fitted effect of over 60% in size.
Potency means the concentration at half of the fitted maximal effect.

For `CC(C)[C@H](C(=O)Nc1ccc(C(=O)NO)cc1)c1ccccc1`, the Potency is 4.18 µM (active) in the experiment with CRL-7250; 5.9 µM (active) in the experiment with HaCat [1]; 2.35 µM (active) in the experiment with KB-3-1; 5.26 µM (active) with MCC-13; 0.935 µM (active) in the experiment with MKL-1; 0.833 µM (active) in the experiment on MKL-2. Moreover, in the experiment with UISO, the Potency is 3.32 µM (active).

As to `CNC(=O)c1c(F)cccc1Nc1nc(Nc2cc3c(cc2OC)CCN3C(=O)CN(C)C)nc2[nH]ccc12`, the Potency with HEK293 was 4.18 µM (active) and 13 µM (active); in the experiment on HaCat [1], 18.4 µM (active); in the experiment with NIH3T3 [2] it was 7.31 µM (active); in the experiment on MCC-26, 23.5 µM (active); in the experiment with MKL-1, 18.7 µM (active); in the experiment on MKL-2, 5.9 µM (active). For the same molecule, in the experiment on UISO, the Potency was 5.9 µM (active). Further, the molecule was classed as inactive in the experiment on HaCat [1]. The Potency entry with HACAT [3] was “inactive”.

For `CN[C@H]1CCc2cc(OC)c(OC)c(OC)c2-c2ccc(OC)c(=O)cc21`, the Potency in the experiment on CRL-7250 was 0.0148 µM (active); with KB-3-1 it was 3.7 nM (active) and 46.1 nM (active); in the experiment on MCC-13, 0.0209 µM (active). Besides, the max response in the experiment with HaCat [1] was -10.1%.

In the case of `CCn1cc(-c2ccnc3[nH]c(-c4cccc(CN(C)C)c4)cc23)c(-c2ccc(NC(=O)N(C)C)cc2)n1`, the Potency is 14.8 µM (active) with CRL-7250; 0.0893 µM (active) with HaCat [1]; 1.87 µM (active) and 63.2 nM (active) with KB-3-1; 3.72 µM (active) and 632 nM (active) in the experiment with NIH3T3 [2]; 0.0372 µM (active) in the experiment on MKL-1; 8.33 µM (active) in the experiment on MKL-2. Besides, the Potency with UISO is 13.2 µM (active).

As for `COc1cc2c(cc1-c1c(C)noc1C)ncc1[nH]c(=O)n([C@H](C)c3ccccn3)c12`, the Potency with CRL-7250 was 3.26 µM (active); in the experiment with KB-3-1, 16.6 µM (active); with NIH3T3 [2] it was 20.9 µM (active); in the experiment on MCC-26, 23.5 µM (active); with MKL-1, 18.7 µM (active); with MKL-2, 2.64 µM (active). The Potency in the experiment on UISO was 14.8 µM (active). The max response in the experiment on HaCat [1] is -12.8%.

In the case of `Cc1ccc(C(N)=O)cc1Nc1nccc(-c2cn(C(C)C)c3cnccc23)n1`, the Potency in the experiment on CRL-7250 was 11.6 µM (active); with HaCat [1] it was 23.5 µM (active); with KB-3-1, 5.8 µM (active); in the experiment with NIH3T3 [2], 10.5 µM (active); with MKL-2, 20.9 µM (active); with UISO, 4.18 µM (active).

For the molecule `COc1cc(C(=O)NS(=O)(=O)c2ccccc2C)ccc1Cc1cn(C)c2ccc(NC(=O)OC3CCCC3)cc12`, the Potency result in the experiment on PC49, in the experiment on TAB109, in the experiment on TAB165 and in the experiment on MKL-1 was “inactive” in each case. For the same molecule, the Potency was 7.57 µM (active) with W2 and 20.9 µM (active) in the experiment on UISO. In addition, the result in the experiment on CRL-7250 was inactive. The max response with KB-3-1 is -2.66%.

Turning to `Cc1ccc(S(=O)(=O)Nc2cc(Cl)ccc2C(=O)Nc2nc(-c3ccccc3)cs2)cc1`, the figures for the max response in the experiment on CRL-7250 and in the experiment with KB-3-1 were 3.55% and -7.08%, respectively. The molecule was called inactive in the experiment on HaCat [1]. For the same molecule, the Potency entry in the experiment on HACAT [3], in the experiment on MCC-13, in the experiment with MCC-26, with MKL-1 and in the experiment with MKL-2 was “inactive” throughout.

Consider `CNc1nccc(-c2cccnc2Oc2cc(C(=O)Nc3cccc(C(F)(F)F)c3)ccc2C)n1`, for which the values for the Potency with CRL-7250 and in the experiment with NIH3T3 [2] were 7.31 µM (active) and 18.4 µM (active), respectively. In addition, the result with KB-3-1 was inactive. Moreover, the Potency entry in the experiment on MKL-1, with MKL-2 and in the experiment on UISO was “inactive” throughout.

As for `CNC(=O)c1ccccc1Nc1nc(Nc2ccc(N3CCOCC3)cc2OC)ncc1Cl`, the Potency was 7.43 µM (active) and 4.11 µM (active) in the experiment on CRL-7250; 2.96 µM (active) and 2.31 µM (active) with HaCat [1]; 2.64 µM (active) and 1.3 µM (active) with KB-3-1; 1.05 µM (active) in the experiment with NIH3T3 [2]; 1.48 µM (active) in the experiment on UISO. The Potency result in the experiment on MKL-2 was “inactive”.

Consider `O=C(O)C1(Cc2cccc(Nc3nccs3)n2)CCC(Oc2cccc(Cl)c2F)CC1` (stereo not given), for which the max response in the experiment on CRL-7250 was -5.96% and -3.26%. The Potency was 5.26 µM (active) and 4.61 µM (active) in the experiment on HaCat [1]; 2.35 µM (active) in the experiment on KB-3-1; 10.5 µM (active) with MCC-13. Besides, the Potency result in the experiment on MCC-26 and in the experiment on MKL-2 was “inactive” throughout.

Consider `CCN(CC)CCCCNc1ncc2cc(-c3cc(OC)cc(OC)c3)c(NC(=O)NC(C)(C)C)nc2n1`, for which the Potency in the experiment with CRL-7250 was 0.264 µM (active). Further, in the experiment with KB-3-1, the max response is -22.2%. Besides, the Potency entry in the experiment on MCC-13, in the experiment with MCC-26, in the experiment with MKL-1 and in the experiment on MKL-2 was “inactive” each time.

Turning to `COCCOc1ccc2c(c1)ncn2-c1ccc2cccc(N3CCC(N)CC3)c2n1`, the Potency in the experiment on CRL-7250 was 4.69 µM (active) and 8.2 µM (active); with HaCat [1], 18.7 µM (active) and 16.4 µM (active); with KB-3-1, 16.6 µM (active) and 11.6 µM (active); in the experiment with NIH3T3 [2] it was 1.48 µM (active); with MKL-1, 20.9 µM (active); with UISO it was 26.4 µM (active).

Consider `C[C@@H]1COC(Nc2ccc3ncnc(Nc4ccc(OCc5nccs5)c(Cl)c4)c3c2)=N1`, for which the Potency with HEK293 is 8.33 µM (active) and 16.4 µM (active); in the experiment with HaCat [1] it was 1.66 µM (active) and 1.3 µM (active). The max response in the experiment with KB-3-1 is -27.7%; in the experiment with NIH3T3 [2], -19.2%. Also, the result with NIH3T3 [2] and with NIH3T3 [4] was inactive. Besides, the Potency entry in the experiment on MCC-13 and with MCC-26 was “inactive” in each case.

Consider `C=C1C(=CC=C2CCCC3(C)[C@@H]([C@H](C)C=CC=CC(O)(CC)CC)CC[C@@H]23)C[C@@H](O)C[C@@H]1O` (stereo not given in full), for which the max response in the experiment with CRL-7250 was 4.9%. Also, the outcome in the experiment with HaCat [1] and in the experiment with KB-3-1 was inactive. Also, the Potency entry in the experiment with HACAT [3], in the experiment with MCC-13, in the experiment with MCC-26, in the experiment with MKL-1 and in the experiment with UISO was “inactive” in each case. Moreover, the Potency with MKL-2 is 14.8 µM (active).

As for `COc1cc2c(Oc3ccc4[nH]c(C)cc4c3F)ncnc2cc1OCCCN1CCCC1`, the Potency is 8.2 µM (active) in the experiment on CRL-7250; 8.33 µM (active) and 7.31 µM (active) in the experiment on HaCat [1]; 1.87 µM (active) and 2.06 µM (active) in the experiment with NIH3T3 [2]. For the same molecule, the Potency result in the experiment with MCC-13 and in the experiment with UISO was “inactive” in each case.

As to `COc1cc2c(Oc3ccc(-c4cnc(Nc5ccc(F)cc5)n(C)c4=O)cc3F)ccnc2cc1OCCCN1CCOCC1`, the Potency in the experiment on CRL-7250 is 13.2 µM (active); in the experiment on HaCat [1], 23.5 µM (active); with KB-3-1, 9.35 µM (active); in the experiment on NIH3T3 [2], 526 nM (active) and 5.8 µM (active); with MCC-26, 7.43 µM (active); in the experiment on UISO, 11.8 µM (active).
